Experimental data: PubChem BioAssay AID2796 (The Scripps Research Institute Molecular Screening Center, 2010)
About 8,000 (2.5%) of roughly 320,000 compounds were called active. Rule as the data show it: active = activation above about 47%; inactive = the rest. The sample as a whole holds a higher share of actives than the screen did.

What follows are compounds tested against Aryl hydrocarbon receptor (Homo sapiens) (UniProt P35869) (assay: AHR activators, primary screen, cell-based, luminescence, luciferase reporter, human (AID 2796;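 also: 0% = vehicle wells and 100% = reference agonist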)). Conditions: AHR-responsive luciferase reporter cells, at 5 µM, hits give high values.
Chain of Aryl hydrocarbon receptor (Homo sapiens) (P35869 whole entry, looked up): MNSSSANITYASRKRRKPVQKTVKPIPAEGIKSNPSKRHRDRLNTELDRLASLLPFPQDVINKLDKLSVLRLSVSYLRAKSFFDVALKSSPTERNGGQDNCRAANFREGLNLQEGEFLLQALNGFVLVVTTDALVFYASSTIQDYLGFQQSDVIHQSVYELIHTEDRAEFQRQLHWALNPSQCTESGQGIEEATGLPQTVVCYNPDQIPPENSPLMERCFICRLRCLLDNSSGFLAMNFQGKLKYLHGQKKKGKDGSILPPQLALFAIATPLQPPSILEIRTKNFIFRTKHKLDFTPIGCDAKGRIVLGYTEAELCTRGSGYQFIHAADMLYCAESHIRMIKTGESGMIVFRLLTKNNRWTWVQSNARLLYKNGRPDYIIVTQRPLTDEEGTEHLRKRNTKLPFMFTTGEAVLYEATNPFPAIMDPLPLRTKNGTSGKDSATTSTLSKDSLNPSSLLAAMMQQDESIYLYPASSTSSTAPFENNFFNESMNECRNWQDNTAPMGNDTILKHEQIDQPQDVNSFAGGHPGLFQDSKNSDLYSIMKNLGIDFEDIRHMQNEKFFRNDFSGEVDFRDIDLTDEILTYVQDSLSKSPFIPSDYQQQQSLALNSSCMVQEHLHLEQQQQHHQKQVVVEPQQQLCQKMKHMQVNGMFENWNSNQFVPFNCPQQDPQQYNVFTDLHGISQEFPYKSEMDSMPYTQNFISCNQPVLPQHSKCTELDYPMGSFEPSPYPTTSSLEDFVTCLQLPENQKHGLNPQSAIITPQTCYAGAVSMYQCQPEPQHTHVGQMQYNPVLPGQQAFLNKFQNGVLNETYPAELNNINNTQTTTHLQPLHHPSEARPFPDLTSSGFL

activation, inactive:
CCc1cccc(C)c1NS(=O)(=O)c1cc(Br)cnc1N 3.17%
CCOCCCN(C)C1CCN(C(=O)c2oc3ccccc3c2NC(=O)COc2cccc(C)c2)CC1 -0.33%
O=C(NCCNc1ccc([N+](=O)[O-])cc1Cl)c1ccccc1F -0.69%
CC(NC(=O)c1cc(=O)[nH]c2ccccc12)c1ccc(F)cc1F (stereo not given) -1.44%
COc1ccc(N(CC(=O)NCc2ccc(F)cc2)C(=O)CCC(=O)Nc2nccs2)cc1 0.66%
O=C(Nc1nnc(COc2ccccc2)s1)Nc1ccccc1F 10.9%
CC1Cc2ccccc2N1C(=O)CSc1nnc(-c2ccc(S(=O)(=O)N3CCCC3)cc2)n1C (stereo not given) 1.18%
CC(C(=O)NCCc1ccc(S(N)(=O)=O)cc1)N1C(=O)CC(C)(C)Sc2ccccc21 (stereo not given) 1.77%
c1ccc2c(C[n+]3csc4ccccc43)cccc2c1 12.7%
Cc1cccc(N=Nc2c(C)[nH]n(-c3ccccc3)c2=O)c1 40%
Cc1ccc(Nc2nc(-c3ccc(O)cc3O)cs2)nc1 16.5%
CC(C)Cc1nnc(NC(=O)CCC(=O)Nc2ccc3cn[nH]c3c2)s1 24.7%
O=C(OCC(=O)N1CCN(C(=O)c2ccco2)CC1)c1cccc(O)c1 4.27%
CCOC(=O)c1c(C)[nH]c(C(=O)COc2ccc3c(c2)OCO3)c1C 30.7%
Cc1ccc(NC(=O)NCC(c2cccnc2)N2CCOCC2)cc1 (stereo not given) 3.2%
CCOc1ccc(/C=N/NC(=O)C(C)Sc2ccccn2)cc1OCC (stereo not given) 4.44%
COc1cccc(C2c3[nH]c4ccccc4c3CCN2Cc2cccc(C)n2)c1 (stereo not given) 17.2%
CCCCNC(=O)C1CCCNC1=O (stereo not given) -1.12%
CC1CC(C)(C)CC2(C1)NC(=O)N(CC(=O)Nc1nccs1)C2=O (stereo not given) 2.2%
CCc1nnc(NC(=O)/C=C/c2ccc(C)o2)s1 28.2%
Cc1ccc(S(=O)(=O)c2nc(NCCCn3ccnc3)sc2Cl)cc1 9.5%
CC(=O)NCCC(=O)Nc1nc(-c2ccc3c(c2)OCCO3)cs1 40.4%
Nc1cccc(-c2cc(-c3ccccc3)nc(-c3cccc(N)c3)n2)c1 27.6%
O=C(Nc1ccc2c(c1)OCCO2)C1CCCN(c2ncccn2)C1 (stereo not given) 20.4%
CC1CCc2c(sc3nc4n(c(=O)c23)CCS4)C1 (stereo not given) -1.18%
CC1=NNC(=O)C1CC(=O)N/N=C/c1ccncc1 (stereo not given) -0.52%
CCN(CC(=O)Nc1ccccc1C(F)(F)F)C(=O)C1CCN(C(=O)Nc2ccccc2)CC1 0.13%
Cn1c(=O)c2c(ncn2CC(COCc2ccccc2Cl)OCc2ccccc2Cl)n(C)c1=O (stereo not given) 0.3%
CCc1nc(C)cn1S(=O)(=O)c1cc([N+](=O)[O-])ccc1Cl -0.55%
CC(=O)NS(=O)(=O)c1ccc(NC(=O)/C=C/c2ccccc2Cl)cc1 7.35%
COc1ccccc1C(=O)Nn1c(-c2cccs2)nc2ccccc2c1=O 13.9%
Cc1[nH]nc(SCC(=O)NCC(C)C)c1[N+](=O)[O-] -0.18%
O=C1C(=O)N(c2ccccc2)c2ccccc21 0.42%
Cc1ccc(S(=O)(=O)N(C)c2ccc(OCC(=O)OCC(=O)N(CC#N)c3ccccc3)cc2)cc1 -1.55%
NS(=O)(=O)c1ccc(N=Nc2c(O)[nH]c3ccc(Br)cc23)cc1 -10.5%
O=C(CN1CCN(S(=O)(=O)c2ccc(Cl)s2)CC1)NCc1ccc(Cl)cc1 -0.6%
O=S(=O)(Cc1ccccc1)c1nc2ccccc2n1Cc1ccccn1 -1.4%
COc1ccccc1NC(=O)C1=C(C)Nc2ncnn2C1c1ccc(C)o1 (stereo not given) 13.1%
COc1ccc(NC(=O)c2cnc(NS(=O)(=O)c3ccccc3)nc2)cc1 -2.22%
O=C(Nc1ccccc1Cl)c1ccccc1S(=O)(=O)c1ccccc1[N+](=O)[O-] 2.48%
COc1cc(NC(=O)c2cc([N+](=O)[O-])ccc2Br)ccc1NC(=O)c1ccco1 -4.72%
CC(C)(C)c1ccc(C(=O)NCc2ccco2)cc1 9.26%
CC1(C)CC(CCC(=O)Nc2ccccc2Cl)C(=O)O1 (stereo not given) -0.84%
O=C(Nc1cc(S(=O)(=O)N2CCCCC2)ccc1Cl)C1COc2ccccc2O1 (stereo not given) 0.26%
Cc1ccc(S(=O)(=O)NCC(=O)N(CC(=O)NC(C)(C)C)Cc2cccs2)cc1 3.31%
CN(CC(=O)NCc1ccncc1)S(=O)(=O)c1ccc(Br)cc1 5.25%
Cc1nc(-c2ccccc2)sc1C(=O)/C=C/N(C)C 3.46%
O=C(NC(=O)c1ccc(Cl)c(Cl)c1)OC1CCS(=O)(=O)C1 (stereo not given) 2.16%
COc1cc(/C=N/NC(=O)CNC(=O)c2ccncc2)ccc1OC(C)=O 0.59%
COc1cc2[nH]c(=S)n(CCN3CCCCC3C)c(=O)c2cc1OC (stereo not given) 7.8%
N=c1oc2ccccc2cc1C(=O)NCc1ccccc1 -3.55%
Brc1cnc2ccccc2c1N1CCCCC1 -3.31%
Cc1nc(NC(CC(C)C)C(=O)O)c2nc(C)oc2n1 (stereo not given) 1.08%
Cc1cnc(C(=O)OCc2c(C)cc(C(C)(C)C)cc2C)cn1 3.96%
CC(C)C(=O)Nc1ccc2oc(=O)ccc2c1 1.62%
CCCCOc1ccc(Cl)cc1CSc1nncn1N 1.19%
CC1=NN(/C(=N\c2nnc(C)s2)Nc2ccccc2)[C@H](c2ccc(C)cc2)S1 3.18%
COc1ccc(C(=O)NC(=S)Nc2ccc(Cl)cn2)cc1OC 5.66%
N#Cc1ccccc1NC(=O)c1cccc(COc2ccc(Cl)cc2Cl)c1 -4.79%
COc1ccccc1C(=O)NCC(=O)OCC(=O)NNC(=O)c1ccc(Br)cc1 0.52%
O=C(N/N=C/c1c[nH]c2ccccc12)c1ccccc1O 19%
O=S(=O)(Nc1cc(S(=O)(=O)N2CCOCC2)ccc1N1CCCC1)c1cccs1 1.52%
CCNC(=O)c1sccc1-n1cccc1 0.75%
CC(c1ccco1)N(C(=O)COc1ccccc1[N+](=O)[O-])c1ccccn1 (stereo not given) 1.97%
CC1CN(C(=O)c2ccc3c(c2)OCO3)OC(c2ccccc2)O1 (stereo not given) 3.64%
Fc1ccc(-c2csc(-c3ccc(C4SCCS4)cc3)n2)cc1F 27.6%
NC(=O)C1=C[C@@H](c2csc3ccccc23)C[C@@H](OCc2ccc(CO)cc2)O1 -0.11%
CCOC(=O)c1nc(Nc2ccc(C(=O)OC)cc2)c2ccccc2n1 1.95%
CN(Cc1ccccc1)C(=O)C(=O)c1cn(CC(=O)N2CCCC2)c2ccccc12 0.47%
Cc1ccc2nc(-c3ccncc3)cc(C(=O)Nc3ccc4c(c3)OCCO4)c2c1 5.93%
O=C1c2ccccc2C(=O)C1c1ccccc1F 1.57%
CC(C)CCNC(=O)C1CCC(CNc2c(N3CCC(C)CC3)c(=O)c2=O)CC1 (stereo not given) 7.38%
Cc1nn(-c2ccccc2)c(C)c1/C=N/NC(=O)CSc1nc2ccccc2c(=O)n1-c1ccccc1 1.64%
CCc1cc(C(=O)OC)c(NC(=O)CC2Sc3ccc(C(F)(F)F)cc3NC2=O)s1 (stereo not given) -1.22%
COc1cc(OC)c(N2CC(C(=O)Nc3cc(Cl)ccc3N3CCOCC3)CC2=O)cc1Cl (stereo not given) -0.04%
CCc1ccc(N(C(=O)c2csnn2)C(C(=O)NC2CCCCC2)c2ccncc2)cc1 (stereo not given) 3.1%
Cc1c(C(=O)Nc2cccc(Cl)c2)cn2c(nc3ccccc32)c1C#N 7.03%
Cc1ccccc1N1C(=O)C(Oc2ccc(Cl)cc2)C1CNCC1CCCO1 (stereo not given) -0.77%
Cc1ccc(C(=O)Nc2nc3ccc(Cl)cc3s2)o1 -2.1%
c1csc(CN2CCN(Cc3cccs3)C2c2cccs2)c1 -2.12%

activation, active:
Cc1sc2ncnc(Sc3nc4ccccc4s3)c2c1C 47.2%
CCOc1ccc(Nc2oc(Cc3ccccc3)nc2C#N)cc1 58.1%
C=CCSc1nnc2c(n1)-c1cccc3cccc-2c13 56.7%
O=C(CCC(=O)NNc1nc2ccccc2c2nc(-c3ccccc3)nn12)NCCCN1CCCC1=O 55.5%
S=c1nc2ccccc2c2nc(-c3cccnc3)[nH]n12 83.8%
COc1cc2[nH]c(=S)n(Cc3ccc(C)o3)c(=O)c2cc1OC 73.8%
CC(=O)Nc1ccc(-c2nc3ccccc3o2)cc1 80.5%
O=C(Nc1ccc(F)cc1)c1cc2c(s1)CCCC2 55.3%
CCSc1nsc(NC(=O)Nc2cccc(C(C)=O)c2)n1 76.5%
O=C(Nc1ccc(C2CC2(Cl)Cl)cc1)c1cccc([N+](=O)[O-])c1 (stereo not given) 96.3%
O=C(Nc1nnc(C2CC2)s1)c1cc(Cl)sc1Cl 63.3%
COC(=O)c1[nH]c2ccccc2c1NC(=O)CN1CCCc2ccccc21 74.4%
O=c1[nH]c(-c2cccs2)nc2ccccc12 71.2%
Cc1ccc2nc(/C(C#N)=C\c3ccc(OC(=O)c4cccs4)cc3)[nH]c2c1 80.8%
CC(C)C(=O)Nc1ccc2c(c1)oc1ccccc12 60.8%
COCCCNc1nc2c(-c3cccc(C)c3)nnn2c2ccc(Cl)cc12 69.9%
COc1ccc(NC(=O)c2cc([N+](=O)[O-])ccc2NC(=O)CNC2CCCCC2C)c(OC)c1 (stereo not given) 47.4%
CN(C)S(=O)(=O)Oc1ccccc1C(=O)Nc1ccccc1Cl 106%
CCOC(=O)Cc1ncccc1C(=O)Nc1ccc(OC(F)(F)F)cc1 78.1%
Cc1ccnc(NC(=O)c2ccc(Cl)c([N+](=O)[O-])c2)c1 104%
